Compounds with a hit are over-represented: about 3.1% of the library has one in this group of screens.
PTAP TSG101 blk: blocks PTAP/TSG101 interaction to inhibit HIV-1 budding; Fluorescence polarization, FITC-PTAP peptide / Tsg101 binding; Potency, µM (series often up to 115 µM), most hits filed as inhibitors; AID 493005; Q99816; 340,000 tested, under 10 active; active means well fitted inhibition curve with a large enough effect in the main read-out, with a control signal flat, not every such curve was filed as active; inconclusive means small, poorly fitted or top-dose-only effect, or effect the other way, or a change in a side signal; inactive means no such curve, though single readings can be large or run the other way
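Tsg101 binding domain (10 uM final) was mixed with compound and a FITC-labeled PTAP peptide (50 nM final) in HEPES pH 7.5 buffer with NaCl, Tween 20, EDTA and TCEP; fluorescence polarization was read after 20 min at r.t.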
PLK1 PBD inh: blocks phosphopeptide binding to human PLK1 polo-box domain | actives 2.8% (n = 360,000) | Potency, µM, actives largely listed as inhibitors | Plk1 PBD binding of FITC phosphopeptide, fluorescence polarization | P53350; further: series mostly up to about 57 µM; nearly all actives have a fitted effect of over 65% in size
Target sequence (P53350 whole entry, looked up, the tested form may be a part): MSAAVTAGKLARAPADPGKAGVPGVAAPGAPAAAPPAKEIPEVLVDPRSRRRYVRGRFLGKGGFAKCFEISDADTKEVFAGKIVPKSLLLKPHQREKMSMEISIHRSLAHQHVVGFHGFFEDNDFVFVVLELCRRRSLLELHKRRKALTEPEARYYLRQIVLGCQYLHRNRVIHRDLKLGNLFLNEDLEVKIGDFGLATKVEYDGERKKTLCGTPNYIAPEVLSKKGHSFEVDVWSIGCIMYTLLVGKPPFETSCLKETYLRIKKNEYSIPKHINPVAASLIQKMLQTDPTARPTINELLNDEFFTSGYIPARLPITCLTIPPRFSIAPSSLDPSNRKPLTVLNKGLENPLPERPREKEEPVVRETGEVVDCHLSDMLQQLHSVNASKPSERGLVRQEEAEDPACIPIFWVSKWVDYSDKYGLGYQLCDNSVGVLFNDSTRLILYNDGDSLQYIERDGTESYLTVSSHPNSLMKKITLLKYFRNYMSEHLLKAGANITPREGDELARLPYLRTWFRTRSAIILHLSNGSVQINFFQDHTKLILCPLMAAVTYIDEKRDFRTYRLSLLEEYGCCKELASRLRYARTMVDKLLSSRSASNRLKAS
TSHR antagonist: blocks TSH signaling through the human TSH receptor; activity change, negative = inhibition, % at 11.5 µM; actives 0.2% (n = 330,000); P16473; TSHR-expressing cells, TSH-stimulated cAMP HTRF, 2 h; active compounds read low;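 active means activity change below a set negative limit, meaning inhibition stronger than a set level, cut at about -70% in these data; inconclusive means activity change between two set negative limits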
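TSHR-expressing cells, 200/well, pre-treated with compound, then stimulated with EC80 TSH (4nM final) for 2 hours at 37 deg C. cAMP measured by competitive HTRF: anti-cAMP cryptate antibody in lysis buffer plus cAMP-d2, read after 30 minutes at room temperature.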
uPA surface inh: cell surface uPA generation inhibition | cell surface uPA generation assay, qHTS | actives 0.31% (n = 330,000) | Potency, µM (series often up to 38.3 µM), usual class: inhibitors | AID 540303; active means well fitted inhibition curve with a large enough effect; inconclusive means small, poorly fitted or top-dose-only effect; inactive means no such curve, though single readings can be large or run the other way; tested in mouse RAW 264.7 cells; further: nearly all actives have a fitted effect of over 55% in size
VDR inh: blocks the human vitamin D receptor | VDR-SRC2-3 peptide fluorescence polarization, 2 h | Potency, µM, actives largely listed as inhibitors | actives 0.93% (n = 400,000)
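Compounds are added to VDR with labelled SRC2-3 coactivator peptide and held 2 h at room temperature. Inhibition of the VDR–peptide interaction is then read as a change in fluorescence polarization.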
Large screens that a line does not name were inactive. Unless noted, the call rests on the fitted dose curve; in most records, active means well fitted curve in the direction sought with a large enough effect; inconclusive means small, poorly fitted or top-dose-only effect, or another doubt; inactive means no such curve, though single readings can be large; an effect the other way counts as inactive or inconclusive.

CSc1ccc(C(=O)C2CCCN(C(=O)CCc3c(C)nn(C)c3C)C2)cc1 (centres undefined)	uPA surface inh inconclusive (no result: TSHR antagonist)
CCOC(=O)[C@]12Cc3cc(Cl)ccc3[C@H]1N(Cc1ccccc1)C(=O)c1cc(OC)ccc12	PLK1 PBD inh 11µM (no result: PTAP TSG101 blk, TSHR antagonist, uPA surface inh, VDR inh)
O=C(O)c1ccc2c(c1)C1C(Cl)C(Sc3ccccc3[N+](=O)[O-])CC1C(c1cccc([N+](=O)[O-])c1)N2 (centres undefined)	PLK1 PBD inh 19µM
CCCCCCCC/C=C\CCCCCCCC(=O)OC[C@@H](COP(O)(O)=S)OC	VDR inh 18µM (no result: PTAP TSG101 blk, PLK1 PBD inh, TSHR antagonist, uPA surface inh)
COC(=O)Cn1cc(/C=C2\C(=O)NC(=O)N(c3ccccc3)C2=O)c2ccccc21	PLK1 PBD inh inconclusive
CN1c2ccc([N+](=O)[O-])cc2CC2(C(=O)NC(=O)N(c3ccccc3)C2=O)C1c1ccccc1 (centres undefined)	none
C[C@@]12CC[C@H](O)C[C@@H]1CC[C@H]1[C@@H]2C[C@@H](O)[C@]2(C)[C@@H](C3=CC(=O)OC3)CC[C@]12O	none (no result: PTAP TSG101 blk, PLK1 PBD inh, TSHR antagonist, uPA surface inh)
C=C(C)[C@H]1C2C(=O)O[C@H]1[C@H]1OC(=O)[C@@]34O[C@@H]3C[C@]2(O)[C@@]14C	none (no result: PTAP TSG101 blk, PLK1 PBD inh, TSHR antagonist, uPA surface inh)
CCOC(=O)[C@]12Cc3ccccc3[C@H]1N(Cc1ccccc1)C(=O)c1cc(OC)ccc12	none (no result: PTAP TSG101 blk, TSHR antagonist, uPA surface inh, VDR inh)
CC1=NN(c2ccccc2)C(=O)C1/C=C1\C(=O)NC(=O)N(c2cc(C)cc(C)c2)C1=O (centres undefined)	none
C=C1[C@@H](O)[C@H](Cc2ccccc2)N(Cc2ccccc2Br)S1(=O)=O	uPA surface inh 10µM, VDR inh inconclusive (no result: TSHR antagonist)
O=C(O)Cn1cc(/C=C2\C(=O)NC(=O)N(c3ccc(Br)cc3)C2=O)c2ccccc21	PLK1 PBD inh 3µM, VDR inh inconclusive
O=C1NC(=O)N(c2ccccc2F)C(=O)/C1=C/c1cn(CC(=O)N2CCOCC2)c2ccccc12	PLK1 PBD inh 4.7µM, VDR inh inconclusive
N/C(=N\N=C/c1ccc(-c2ccc(O)c(C(=O)O)c2)o1)N[N+](=O)[O-]	PLK1 PBD inh 11µM (no result: uPA surface inh)
Cc1ccc(CN2CCSc3ccc(C(=O)N4CCC5(CC4)OCCO5)cc32)cc1	none
Cc1ccc(S(=O)(=O)CC(=O)c2cc(C)c(OC(=O)N(C)C)c(C)c2)cc1	none
COc1ccc2c(c1)NP(=S)(Oc1ccccc1)N2 (centres undefined)	PTAP TSG101 blk inconclusive, PLK1 PBD inh 15µM, VDR inh inconclusive
Cc1ccc(CN2CCN(CC(=O)N3CCC4(CC3)OCCO4)C2=O)cc1	PLK1 PBD inh 30µM
O=[N+]([O-])NC1=NCN(Cc2ccco2)CN1Cc1ccco1	PLK1 PBD inh 27µM, VDR inh inconclusive
Cc1ccc(N2C(=O)NC(=O)/C(=C\c3cn(CC(=O)O)c4ccccc34)C2=O)cc1	PLK1 PBD inh 27µM
Cc1cc(C(=O)CS(=O)c2ccc(F)cc2)cc(C)c1OC(=O)N(C)C (centres undefined)	PLK1 PBD inh 12µM
CC(C)(O)C1C2OC(=O)C1[C@]1(O)CC3O[C@@]34C(=O)OC2[C@@]14C (some centres undefined)	none (no result: PTAP TSG101 blk, PLK1 PBD inh, TSHR antagonist, uPA surface inh)
CCCC[N+]12C3CC(C(CC)[C@H]1O)[C@@H]1C(O)C4(C[C@@H]12)c1ccccc1N(C)C34 (some centres undefined)	none (no result: PTAP TSG101 blk, PLK1 PBD inh, TSHR antagonist, uPA surface inh)
Clc1ccc(CNC2CN3CCC2CC3)cc1 (centres undefined)	none
CC(C)C[C@H](NC(=O)[C@H](Cc1ccccc1)NC(=O)CNC(=O)[C@H](CS)N(C(=O)[C@@H](N)Cc1ccc(O)cc1)C(C)(C)C)C(=O)N([C@H](C(=O)O)[C@H](C)O)C(C)(C)C	none (no result: PTAP TSG101 blk, PLK1 PBD inh, TSHR antagonist, uPA surface inh)
CCc1ccccc1N1C(=O)NC(=O)/C(=C\c2cc(C)n(C)c2C)C1=O	VDR inh inconclusive
COc1ccc(C[C@@H]2NC[C@H](O)[C@@H]2OC(C)=O)cc1	none (no result: PTAP TSG101 blk, PLK1 PBD inh, TSHR antagonist, uPA surface inh)
CCN1C[C@]2(COC(=O)c3ccccc3N3C(=O)C[C@H](C)C3=O)CC[C@H](OC)[C@@]34[C@@H]5C[C@H]6[C@H](OC)[C@H]5[C@](O)(C[C@@H]6OC)[C@@](O)([C@@H](OC)[C@@H]23)[C@@H]14	none (no result: PTAP TSG101 blk, PLK1 PBD inh, TSHR antagonist, uPA surface inh)
